This is an account of results in PubChem BioAssay.

Several values for one entry are separate records, joined by “and”; a condition that tells them apart may be missing. Equal entries are not always repeated. Activity calls are given as the source filed them.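 Rule for the calls, unless noted: active = compounds whose cell count with miR-34 switched on is under 0.7 times the count with it off; inactive = the rest.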

Experiment [1] can be described thus: EMT-state selective cytotoxicity in co-culture – imaging, PC-3E GFP, TEM4-18 mCherry, primary screen (AID 1345086;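 active = compounds killing one labelled cell type while sparing the other, by normalised counts and ratio limits, not self-fluorescent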;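 for all read-outs here: cells exposed to compound for 72 h before imaging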;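 for red/green cell ratio (normalised): normalised mesenchymal count divided by normalised epithelial count so high means epithelial killing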). As to conditions: PC-3E GFP / TEM4-18 mCherry co-culture, imaging cell counts, at 1 µM; for red/green cell ratio (normalised): actives lie on both sides, counts scaled to control wells, 1 = unselective.
Experiment [2] can be described thus: viability loss with induced miR-34 in A549 – imaging, A549 dox-inducible miR-34, nuclei and caspase counts, primary screen (AID 1347080). As to conditions: A549 miR-34 inducible, Hoechst nuclei count, 48 h.
Where [3] appears, read: measured here: epithelial PC-3E GFP cell survival.
Setting [4] is: measured here: mesenchymal TEM4-18 mCherry cell survival.
The mark [5] stands for this setting: stronger effect = lower value, cell number ratio, induced over uninduced.
[6] abbreviates: measured here: relative caspase fold change +Dox/-Dox.
Setting [7] is: measured here: total cells with miR-34 induction, stronger effect = lower value.
[8] abbreviates: measured here: total cells without miR-34 induction.

As for `O=C1c2c(O)cccc2[C@@H](O[C@@H]2O[C@H](CO)[C@H](O)[C@@H](O)[C@H]2O)c2cc(CO)cc(O)c21`, the red/green cell ratio (normalised) in experiment [1] was 0.78 (inactive). The normalised cell number in experiment [1] (setting [3]) is 1.12; in experiment [1] (setting [4]), 0.88. The fold change is 0.925 (inactive) in experiment [2] (setting [5]) and 0.87 in experiment [2] (setting [6]). Further, the cell count was 8450 in experiment [2] (setting [7]) and 9140 in experiment [2] (setting [8]).

As for `CC(=O)Oc1cc2c(s1)CCN([C@H](C(=O)C1CC1)c1ccccc1F)C2`, the red/green cell ratio (normalised) in experiment [1] was 1.12 (inactive). Besides, the normalised cell number in experiment [1] (setting [3]) is 0.87; in experiment [1] (setting [4]), 0.98. The values for the fold change in experiment [2] (setting [5]) and in experiment [2] (setting [6]) were 0.848 (inactive) and 0.716, respectively. Besides, the cell count in experiment [2] (setting [7]) was 7480; in experiment [2] (setting [8]), 8810.

Turning to `N[C@@H](CO)c1ccccc1`, the red/green cell ratio (normalised) in experiment [1] is 0.91 (inactive). Besides, the normalised cell number was 0.97 in experiment [1] (setting [3]) and 0.88 in experiment [1] (setting [4]). The fold change was 0.995 (inactive) in experiment [2] (setting [5]) and 0.434 in experiment [2] (setting [6]). Further, the cell count in experiment [2] (setting [7]) amounted to 5440; in experiment [2] (setting [8]) it was 5460.

Regarding `O=c1[nH]c(=O)n([C@H]2C[C@H](O)C(CO)O2)cc1I` (some centres not stated), the red/green cell ratio (normalised) in experiment [1] was 0.98 (inactive). Also, the normalised cell number is 1.09 in experiment [1] (setting [3]) and 1.07 in experiment [1] (setting [4]). The fold change in experiment [2] (setting [5]) was 1.01 (inactive); in experiment [2] (setting [6]), 0.724. The cell count in experiment [2] (setting [7]) came out at 7950; in experiment [2] (setting [8]), 7880.

Turning to `O=c1[nH]cnc2c1ncn2C1O[C@H](CO)[C@@H](O)[C@H]1O` (some centres not stated), the red/green cell ratio (normalised) in experiment [1] is 1.22 (inactive). For the same compound, the values for the normalised cell number in experiment [1] (setting [3]) and in experiment [1] (setting [4]) were 0.83 and 1.02, respectively. For the same compound, the fold change in experiment [2] (setting [5]) is 0.943 (inactive); in experiment [2] (setting [6]) it was 0.652. Besides, the cell count in experiment [2] (setting [7]) was found to be 8910; in experiment [2] (setting [8]), 9440.

For `Cc1cc(CC(C)CC(C)(C)C)n(O)c(=O)c1` (configuration not stated) (tested in a mixture with another compound), in experiment [1], the red/green cell ratio (normalised) was 0.92 (inactive). For the same compound, the figures for the normalised cell number in experiment [1] (setting [3]) and in experiment [1] (setting [4]) were 1.04 and 0.95, respectively. Also, the fold change in experiment [2] (setting [5]) is 1.25 (inactive) and 1.02 (inactive); in experiment [2] (setting [6]) it was 0.741 and 0.825. The cell count in experiment [2] (setting [7]) is 2940 and 2820; in experiment [2] (setting [8]), 2360 and 2770.

In the case of `C=C(C)C1CC=C(C)CC1` (configuration not stated), the red/green cell ratio (normalised) in experiment [1] is 0.93 (inactive). Further, the values for the normalised cell number in experiment [1] (setting [3]) and in experiment [1] (setting [4]) were 1.03 and 0.96, respectively. Moreover, the fold change in experiment [2] (setting [5]) is 0.884 (inactive); in experiment [2] (setting [6]) it was 1.07. Moreover, the cell count in experiment [2] (setting [7]) stood at 8150; in experiment [2] (setting [8]) it was 9220.

For the compound `COc1nc(N)nc2c1ncn2C1O[C@H](CO)[C@@H](O)[C@@H]1O` (some centres not stated), the red/green cell ratio (normalised) in experiment [1] was 0.99 (inactive). In addition, the normalised cell number in experiment [1] (setting [3]) is 0.92; in experiment [1] (setting [4]) it was 0.91. Besides, the fold change is 0.89 (inactive) in experiment [2] (setting [5]) and 0.801 in experiment [2] (setting [6]). In addition, the cell count was found to be 7770 in experiment [2] (setting [7]) and 8740 in experiment [2] (setting [8]).

`Cc1oc(=O)oc1CN1CCN(c2cc3c(cc2F)c(=O)c(C(=O)O)c2n3C(C)C2)CC1` (configuration not stated): in experiment [1], the red/green cell ratio (normalised) was 0.94 (inactive). Further, the results for the normalised cell number in experiment [1] (setting [3]) and in experiment [1] (setting [4]) were 0.97 and 0.91, respectively. Besides, the fold change in experiment [2] (setting [5]) is 0.994 (inactive); in experiment [2] (setting [6]), 0.87. The cell count in experiment [2] (setting [7]) was determined as 9060; in experiment [2] (setting [8]), 9120.

In the case of `CCCCCOC(=O)Nc1nc(=O)n(C2O[C@H](C)[C@@H](O)[C@H]2O)cc1F` (some centres not stated), in experiment [1], the red/green cell ratio (normalised) is 1.41 (inactive). Also, the normalised cell number in experiment [1] (setting [3]) was found to be 0.48; in experiment [1] (setting [4]), 0.68. Moreover, the fold change in experiment [2] (setting [5]) was 0.954 (inactive); in experiment [2] (setting [6]), 0.897. Also, the cell count in experiment [2] (setting [7]) is 8840; in experiment [2] (setting [8]), 9270.

Take `Cc1cc(=O)c(C(=O)N[C@@H](C(=O)N[C@@H]2C(=O)N3C(C(=O)O)=C(CSc4nnnn4C)CSC23)c2ccc(O)cc2)c[nH]1` (some centres not stated): the red/green cell ratio (normalised) in experiment [1] is 0.9 (inactive). Further, the normalised cell number was 1.24 in experiment [1] (setting [3]) and 1.12 in experiment [1] (setting [4]). For the same compound, the values for the fold change in experiment [2] (setting [5]) and in experiment [2] (setting [6]) were 0.93 (inactive) and 0.887, respectively. Also, the cell count in experiment [2] (setting [7]) was determined as 8940; in experiment [2] (setting [8]), 9610.
